# Values joined by “and” are separate entries in the source; they are usually repeats but may differ in a detail not shown here. Equal values may be shown once. Unmarked numbers belong to inactive results. Records with an inconclusive call do not appear. Entries that show only a call come without a potency. Active and inactive are the calls of the source. Unless noted, calls follow the shape of the full dose curve.
# Columns and labels:
# [1] = target: Estrogen receptor (Homo sapiens) (UniProt P03372); assay: qHTS assay for small molecule agonists of estrogen receptor alpha signaling (AID 588514); also: nearly all actives have a fitted effect of over 70% in size
# How it was run: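 EC50 and efficacy came from Hill fits of beta-lactamase reporter signal (CCF4 dye, 2 h at room temperature) scaled between DMSO and 20 nM 17-beta-estradiol. Agonist mode: HEK293 ER-alpha-UAS-bla cells in charcoal/dextran-stripped serum medium, 18 h compound exposure at 37 C.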
# [2] = qHTS assay to identify small molecules that stimulate interleukin-8 (IL-8) secretion (AID 651758; active = well fitted activation curve with a large enough effect in the signal ratio; the % refers to the signal ratio)
# How it was run: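 Secreted IL-8 measured homogeneously by TR-FRET (two labelled anti-IL-8 antibodies, 1-3 h at room temperature) after a 16 h, 37 C compound treatment of THP-1 cells at 2000 cells/well.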
# [3] = target: Cytochrome P450 3A4 (Homo sapiens) (UniProt P08684); assay: qHTS Assay for Activators of Cytochrome P450 3A4 (AID 885; active = well fitted curve in the direction sought with a large enough effect; an effect the other way counts as inactive or inconclusive; also: nearly all actives have a fitted effect of over 65% in size)
# How it was run: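 Luminescent readout of luciferin formed from 25 uM Luciferin-PPXE (KM level) by 20 nM CYP3A4 in 200 mM KPO4, with 60 min NADPH-driven reaction at room temperature after 10 min compound exposure. Ketoconazole (57 uM) defined 100% inhibition.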
# [4] = target: Androgen receptor (Homo sapiens) (UniProt P10275); assay: qHTS assay for small molecule agonists of androgen receptor signaling (AID 588515; active = well fitted curve in the direction sought with a large enough effect in the signal ratio, with a control signal flat; the % refers to the signal ratio); conditions: AR-UAS-bla HEK293, beta-lactamase ratio, agonist 16 h; active compounds read high
# How it was run: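 Stimulation of an AR-responsive β-lactamase reporter in GripTite HEK293 cells was measured after 16 h compound exposure at 37 °C, via CCF4 fluorescence after 2 h RT. EC50 from Hill fits, normalized to R1881 at 30 nM.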
# [5] = target: Androgen receptor (Homo sapiens) (UniProt P10275); assay: qHTS assay for small molecule antagonists of androgen receptor signaling (AID 588516; active = well fitted curve in the direction sought with a large enough effect in the signal ratio, with a control signal flat, not every such curve was filed as active; the % refers to the signal ratio)
# How it was run: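 Antagonist mode: inhibition of R1881-stimulated (10 nM final) bla reporter in GeneBLAzer AR HEK 293 cells, 16 h at 37C, compounds titrated. IC50 and efficacy from Hill-equation fits of 405/460–530 nm FRET ratios.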
# [6] = target: Bile acid receptor (Homo sapiens) (UniProt Q96RI1); assay: qHTS assay for small molecule antagonists of farnesoid X receptor signaling (AID 588526)
# How it was run: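 Beta-lactamase reporter antagonist mode: HEK293T FXR-UAS-bla cells, titrated compound, CDCA stimulation, 16 h 37 C, CCF4 dye 2 h RT. Data normalized to CDCA 50 uM and DMSO; Hill-fit IC50.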
# [7] = Confirmation and Secondary Assay for Modulators of Hemoglobin Beta Chain Splicing at IVS2 654 locus (AID 910; active = well fitted curve in the direction sought with a large enough effect; an effect the other way counts as inactive or inconclusive;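 also: HeLa cells stably carrying EGFP split by mutant beta-globin IVS2-654 intron; per-well total GFP intensity by laser scanning cytometry after 2-day treatment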)
# How it was run: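 Readout: per-well total peak green fluorescence (488 nm ex, 500–520 nm em) from objects 5–250 µm, reflecting correct splicing of an EGFP-654 reporter. Compounds were applied for 2 days at 37 °C to overnight-plated HeLa EGFP-654 cells; controls were DMSO and 500 nM IVS2-654 PNA.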
# [8] = Confirmation and Secondary Assay for Modulators of Hemoglobin Beta Chain Splicing at IVS2 705 locus (AID 930; active = well fitted curve in the direction sought with a large enough effect; an effect the other way counts as inactive or inconclusive;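 also: HeLa cells stably expressing the EGFP-705 splicing reporter; GFP fluorescence per well restored by corrected splicing of the IVS2-705 intron in EGFP; series mostly up to about 46 µM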)
# How it was run: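 HeLa EGFP-705 reporter; 500 cells/well, o/n 37C 5% CO2; cpd 2 d; 488 ex/500-520 em laser scan; total peak GFP intensity/well. Ref: 500 nM […] antisense PNA.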
# Chain of Cytochrome P450 3A4 (Homo sapiens) (P08684 whole entry, looked up): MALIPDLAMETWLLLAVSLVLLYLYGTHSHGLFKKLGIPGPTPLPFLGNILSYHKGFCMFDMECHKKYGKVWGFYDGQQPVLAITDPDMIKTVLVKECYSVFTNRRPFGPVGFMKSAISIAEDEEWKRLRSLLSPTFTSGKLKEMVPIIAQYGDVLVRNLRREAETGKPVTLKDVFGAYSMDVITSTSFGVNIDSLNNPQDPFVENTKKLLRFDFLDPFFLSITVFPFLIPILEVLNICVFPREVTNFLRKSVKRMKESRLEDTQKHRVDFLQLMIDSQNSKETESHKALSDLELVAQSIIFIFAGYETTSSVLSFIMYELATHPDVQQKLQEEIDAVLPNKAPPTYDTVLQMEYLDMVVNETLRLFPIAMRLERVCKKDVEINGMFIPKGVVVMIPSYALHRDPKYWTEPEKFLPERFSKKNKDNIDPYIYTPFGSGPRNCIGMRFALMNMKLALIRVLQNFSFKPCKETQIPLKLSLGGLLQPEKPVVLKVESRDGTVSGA
# Chain of Androgen receptor (Homo sapiens) (P10275 whole entry, looked up): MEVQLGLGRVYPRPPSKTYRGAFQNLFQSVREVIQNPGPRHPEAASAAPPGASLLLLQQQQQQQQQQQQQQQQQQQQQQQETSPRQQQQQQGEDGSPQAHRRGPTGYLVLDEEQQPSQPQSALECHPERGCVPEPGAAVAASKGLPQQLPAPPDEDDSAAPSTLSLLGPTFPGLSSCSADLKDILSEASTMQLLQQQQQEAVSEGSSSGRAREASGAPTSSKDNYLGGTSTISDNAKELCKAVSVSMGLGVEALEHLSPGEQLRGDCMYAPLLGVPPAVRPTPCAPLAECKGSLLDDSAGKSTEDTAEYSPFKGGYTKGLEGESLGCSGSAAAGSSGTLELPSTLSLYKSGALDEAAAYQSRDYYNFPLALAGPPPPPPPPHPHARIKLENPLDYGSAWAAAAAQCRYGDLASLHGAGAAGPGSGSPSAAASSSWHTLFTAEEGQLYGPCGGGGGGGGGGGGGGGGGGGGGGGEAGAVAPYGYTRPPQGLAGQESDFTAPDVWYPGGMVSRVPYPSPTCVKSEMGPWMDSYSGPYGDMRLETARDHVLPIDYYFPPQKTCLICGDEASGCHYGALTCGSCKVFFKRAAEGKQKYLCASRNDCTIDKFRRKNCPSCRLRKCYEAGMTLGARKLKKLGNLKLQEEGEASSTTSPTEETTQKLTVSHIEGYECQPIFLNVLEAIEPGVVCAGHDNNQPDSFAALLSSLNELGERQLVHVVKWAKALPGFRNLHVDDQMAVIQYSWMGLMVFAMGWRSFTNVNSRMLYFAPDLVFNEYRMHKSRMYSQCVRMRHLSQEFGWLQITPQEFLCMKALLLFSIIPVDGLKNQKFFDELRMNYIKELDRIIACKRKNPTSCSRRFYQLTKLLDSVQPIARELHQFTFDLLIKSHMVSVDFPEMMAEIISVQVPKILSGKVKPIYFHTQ
# Chain of Bile acid receptor (Homo sapiens) (Q96RI1 whole entry, looked up): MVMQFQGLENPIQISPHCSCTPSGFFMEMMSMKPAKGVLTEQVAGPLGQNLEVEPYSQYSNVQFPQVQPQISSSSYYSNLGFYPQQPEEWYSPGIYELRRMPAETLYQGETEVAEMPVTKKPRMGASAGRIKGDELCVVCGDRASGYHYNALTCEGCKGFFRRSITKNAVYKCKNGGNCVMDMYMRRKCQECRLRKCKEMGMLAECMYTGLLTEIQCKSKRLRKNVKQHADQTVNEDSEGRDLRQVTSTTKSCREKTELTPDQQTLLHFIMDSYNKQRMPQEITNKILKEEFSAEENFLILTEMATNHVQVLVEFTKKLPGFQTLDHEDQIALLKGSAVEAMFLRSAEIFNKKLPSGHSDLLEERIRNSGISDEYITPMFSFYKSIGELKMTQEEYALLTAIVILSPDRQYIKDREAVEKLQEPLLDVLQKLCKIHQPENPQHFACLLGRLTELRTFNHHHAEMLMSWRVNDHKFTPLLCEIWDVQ
# Chain of Estrogen receptor (Homo sapiens) (P03372 whole entry, looked up): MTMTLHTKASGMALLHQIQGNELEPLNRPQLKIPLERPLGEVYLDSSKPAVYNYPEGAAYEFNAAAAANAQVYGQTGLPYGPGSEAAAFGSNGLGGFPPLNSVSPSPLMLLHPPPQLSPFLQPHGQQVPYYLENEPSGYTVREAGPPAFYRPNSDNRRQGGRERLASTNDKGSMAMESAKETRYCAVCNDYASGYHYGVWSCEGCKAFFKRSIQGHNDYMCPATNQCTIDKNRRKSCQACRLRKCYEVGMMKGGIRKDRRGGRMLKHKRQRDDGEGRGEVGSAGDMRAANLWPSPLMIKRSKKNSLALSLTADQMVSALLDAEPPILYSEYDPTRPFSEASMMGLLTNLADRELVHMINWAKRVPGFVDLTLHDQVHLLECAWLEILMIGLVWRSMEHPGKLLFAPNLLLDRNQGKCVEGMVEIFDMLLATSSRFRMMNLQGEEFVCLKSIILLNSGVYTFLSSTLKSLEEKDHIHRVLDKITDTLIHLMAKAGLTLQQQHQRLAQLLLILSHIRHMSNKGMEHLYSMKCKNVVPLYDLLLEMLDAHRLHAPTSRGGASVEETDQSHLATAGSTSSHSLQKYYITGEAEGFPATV
smiles,measurement,setting,value
ClCc1ccccc1,Potency,[1],inactive
Clc1cccc(Cl)c1,Potency,[2],inactive
S=c1[nH]c2ccccc2[nH]1,Potency,[3],inactive
same,activation,[4],-0.602%
same,outcome,[5],inactive
same,Potency,[2],inactive
C=C(Cl)CCl,Potency,[2],inactive
ClC(Cl)c1ccccc1,Potency,[1],inactive
N#CCCCCC#N,outcome,[6],inactive
OCCBr,Potency,[1],inactive
same,outcome,[6],inactive
OCC(Cl)CCl (stereo not drawn),Potency,[1],inactive
COC(=O)Nc1cccc(OC(=O)Nc2cccc(C)c2)c1,Potency,[3],inactive
Nc1ccc(-c2ccccc2)cc1,Potency,[3],inactive
same,Potency,[1],inactive
Clc1cc(Cl)c(Cl)c(Cl)c1,Potency,[1],inactive
same,Potency,[2],inactive
Nc1ccc(Cl)c(Cl)c1,Potency,[3],inactive
C=C(C)CCl,Potency,[1],inactive
same,activation,[4],8.69%
same,outcome,[5],inactive
CCOP(=S)(OCC)SCCSCC,Potency,[3],inactive
O=[N+]([O-])CCO,Potency,[1],inactive
Oc1cc(Cl)cc(Cl)c1,Potency,[2],inactive
ClC(Cl)Br,Potency,[1],inactive
C=CCCC#N,outcome,[6],inactive
CNC(=O)O/N=C/C(C)(C)S(C)=O (stereo not drawn),Potency,[1],inactive
same,outcome,[6],inactive
Cc1ccc([N+](=O)[O-])cc1,Potency,[2],inactive
CCOC(=O)CC(SP(=O)(OC)OC)C(=O)OCC (stereo not drawn),Potency,[3],inactive
same,outcome,[6],inactive
C=C(Cl)CSC(=S)N(CC)CC,outcome,[6],inactive
O=NN1CCCCC1,activation,[4],6.11%
same,outcome,[5],inactive
O=C(Cc1ccccc1)OCc1ccccc1,Potency,[1],inactive
CC(C)(C)c1ccccc1O,Potency,[2],inactive
C=CC=O,Potency,[2],inactive
ClCCBr,Potency,[1],inactive
same,Potency,[2],inactive
CCC/C=N/O,Potency,[1],inactive
ClP(Cl)(Cl)(Cl)Cl,Potency,[1],inactive
Cc1ccc2c(C)cccc2c1,Potency,[1],inactive
same,Potency,[2],inactive
CCCN(CCC)c1c([N+](=O)[O-])cc(C(F)(F)F)cc1[N+](=O)[O-],Potency,[3],inactive
same,outcome,[7],inactive
same,outcome,[8],inactive
same,activation,[4],-14.6% and 7.28%
same,outcome,[5],inactive
[N-]=[N+]=[N-],Potency,[1],inactive
same,activation,[4],-1.14%
same,outcome,[5],inactive
Nc1c(Cl)cc([N+](=O)[O-])cc1Cl,Potency,[1],inactive
same,activation,[4],-19.7%
Brc1cccc(-c2ccccc2)c1,outcome,[6],inactive
Cc1ccc(N)c(N)c1,Potency,[3],inactive
Oc1cccc(Cl)c1Cl,Potency,[1],inactive
Nc1ccc(Oc2ccc(N)cc2)cc1,Potency,[3],inactive
CCCCCC[N+](=O)[O-],activation,[4],8.93%
